In the library only some 10% were active in any assay of this set; here they are far more common.
HEK293 tox: HEK 293 cell cytotoxicity. AID 1345083. 6.6% of 94,000 active. HEK 293 viability, ATP luminescence (CellTiter-Glo), 48-72 h. Potency, µM (titrated, usually from 115 µM), usual class: inhibitors; note: nearly all actives have a fitted effect of over 60% in size
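ATP-coupled CellTiter-Glo luminescence served as viability read-out, recorded 10 min after reagent addition at room temperature. HEK 293 cells, 250 cells/well, had been incubated with pintool-transferred compound for 48 or 72 hr at 37 degree Celsius.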
3T3 cytotox: kills NIH 3T3 cells; Potency, µM (doses to about 96.7 µM), hits mostly inhibitors; 4.3% of 94,000 active; NIH 3T3 viability, CellTiter-Glo ATP luminescence, 48-72 h; AID 1345082; note: nearly all actives have a fitted effect of over 55% in size
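ATP-dependent luminescence (CellTiter-Glo) served as the viability signal for NIH 3T3 cells treated with compound for 48 or 72 hr at 37 °C.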
NPR1 antag: human Npr1 receptor antagonism; P16066; HEK293 hNpr1 GloSensor cGMP, ANP-stimulated luminescence; Potency, µM (series often up to 46.3 µM), most hits filed as inhibitors; 1.6% of 76,000 active; calls by dose curve; note: nearly all actives have a fitted effect of over 60% in size
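HEK293 cells stably expressing human Npr1 and cGMP GloSensor pGS-40F, loaded 2 h with 2% GloSensor reagent, given compound 30 min at room temperature. Luminescence read before and 20 min after 0.1 nM hNppA.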
FLuc inh: inhibitors of firefly (Photinus pyralis) luciferase; Potency, µM (titrated, usually from 115 µM), hits mostly inhibitors; 2.5% of 76,000 active; purified P. pyralis luciferase, luminescence, biochemical; P08659; AID 1347043; note: nearly all actives have a fitted effect of over 65% in size
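Purified P. pyralis luciferase (10nM final) in 50mM Tris acetate pH 7.5, 10mM Mg acetate, 0.01% Tween-20, 0.05% BSA with 10uM D-luciferin and 10uM ATP. Compounds titrated qHTS. Luminescence imaged on CCD.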
GPT2 inh: inhibitors of human GPT2 alanine aminotransferase | Q8TD30 | Recombinant GPT2, coupled pyruvate oxidase/HRP Amplex Red fluorescence | Potency, µM (titrated, usually from 57.7 µM), actives largely listed as inhibitors | 0.25% of 100,000 active | AID 1671188; note: nearly all actives have a fitted effect of over 60% in size
Target sequence (Q8TD30 whole entry, looked up): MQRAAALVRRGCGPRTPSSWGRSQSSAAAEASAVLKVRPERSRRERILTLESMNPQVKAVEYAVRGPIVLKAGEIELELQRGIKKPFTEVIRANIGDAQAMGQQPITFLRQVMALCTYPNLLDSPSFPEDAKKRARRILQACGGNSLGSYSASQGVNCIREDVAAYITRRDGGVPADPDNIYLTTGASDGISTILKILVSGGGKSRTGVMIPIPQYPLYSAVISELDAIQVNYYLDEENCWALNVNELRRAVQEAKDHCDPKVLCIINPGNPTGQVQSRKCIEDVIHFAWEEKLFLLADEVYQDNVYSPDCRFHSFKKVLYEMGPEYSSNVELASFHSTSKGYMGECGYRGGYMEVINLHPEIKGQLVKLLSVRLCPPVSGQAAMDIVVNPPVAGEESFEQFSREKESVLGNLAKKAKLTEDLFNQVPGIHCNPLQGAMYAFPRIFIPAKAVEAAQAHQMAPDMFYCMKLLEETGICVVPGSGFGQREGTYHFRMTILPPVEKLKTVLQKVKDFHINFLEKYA
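Inhibition is scored from Amplex Red fluorescence generated when pyruvate oxidase and HRP act on pyruvate released by GPT2. Reactions contain 10ng/uL enzyme, 250uM a-KG and 2mM L-alanine and run 30 min at room temperature.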
Of the large screens only hits and unclear results are named; the others gave an inactive call. Unless noted, calls come from the whole dose curve; as a rule, active = well fitted curve in the direction sought with a large enough effect; inconclusive = small, poorly fitted or top-dose-only effect, or another doubt; inactive = no such curve, though single readings can be large; an effect the other way counts as inactive or inconclusive.

CC(C(=O)N1CCOCC1)N1C(=O)COc2ccc(C(=O)COc3ccc(Cl)cc3)cc21 (centres undefined)	HEK293 tox inconclusive
Nc1cc(C(F)(F)F)ccc1S	GPT2 inh 28µM (no result: HEK293 tox, 3T3 cytotox, NPR1 antag, FLuc inh)
CN(C)c1ncc2c(n1)C(C)(C(=O)NCc1ccc3c(c1)OCO3)CCC2 (centres undefined)	HEK293 tox inconclusive, 3T3 cytotox inconclusive
Cc1ccsc1C(=O)N1CCCN(c2cc(-c3ccc(Cl)cc3)[nH]n2)CC1	HEK293 tox 31.6µM, 3T3 cytotox inconclusive, NPR1 antag inconclusive
c1ccc(CCCN2CC[C@H](c3nc4ccccc4[nH]3)C2)cc1	HEK293 tox inconclusive, 3T3 cytotox inconclusive, FLuc inh inconclusive
O=C(NCc1cccs1)C1CCN(c2nccc(Nc3ccccc3Cl)n2)CC1	HEK293 tox 45µM, 3T3 cytotox inconclusive (no result: NPR1 antag, FLuc inh)
CN(C)c1ccc(CN2CCNc3cc(-c4ccccc4)ncc3C2)cc1	HEK293 tox inconclusive, 3T3 cytotox inconclusive
COc1cccc(NC(=O)C2(C)CCc3cnc(NCc4ccccc4)nc32)c1 (centres undefined)	HEK293 tox 71µM, 3T3 cytotox inconclusive
O=C(c1ccccc1)N1CCCN(c2cc(-c3ccc(Cl)cc3)[nH]n2)CC1	HEK293 tox inconclusive, 3T3 cytotox inconclusive
O=C1CC2(CCN(C(=O)C3CCCN(C(=O)Nc4ccccc4)C3)CC2)Oc2ccccc2N1 (centres undefined)	HEK293 tox 31.6µM, 3T3 cytotox inconclusive (no result: NPR1 antag, FLuc inh)
Cc1ccc2nc([C@H]3CCN(C(=O)Nc4ccccc4)C3)[nH]c2c1	none
CCN1c2cc(C(=O)Nc3cccc(F)c3)ccc2C(=O)N2CCCCC21 (centres undefined)	HEK293 tox inconclusive, 3T3 cytotox inconclusive, FLuc inh inconclusive
COc1ccc(NC(=O)C2(C)CCc3cnc(NCc4ccccc4)nc32)cn1 (centres undefined)	HEK293 tox inconclusive, 3T3 cytotox 13µM
CC[C@H]1CN(C(=O)Nc2cccc(C(F)(F)F)c2)CC[C@H]1CC(=O)Nc1ccccc1	HEK293 tox 50.1µM, 3T3 cytotox inconclusive, GPT2 inh inconclusive
Cc1nc(CC(=O)NCc2ccc3[nH]c(-c4ccc(F)cc4)c(C)c3c2)cs1	HEK293 tox inconclusive, 3T3 cytotox inconclusive, NPR1 antag inconclusive, FLuc inh 35.5µM
O[C@@H]1C[C@@H](c2nc(-c3ccc4c(c3)OCO4)no2)N(Cc2ccccn2)C1	HEK293 tox inconclusive, FLuc inh 45µM
O=C(NCC1(COc2cccnc2)C[C@@H](O)[C@@H](O)C1)C1CC1 (some centres undefined)	HEK293 tox 31.6µM, 3T3 cytotox inconclusive, NPR1 antag inconclusive
CCn1ccc(C(=O)NCC(=O)N2CCCCCNC(=O)CC2c2ccccc2)n1 (centres undefined)	none
CN1CCN(C(=O)c2ccnc(-c3nnc4ccc(N(C)c5ccccc5)nn34)c2)CC1	3T3 cytotox 10µM
CC1(C(=O)NCCOc2ccccc2)CCCc2cnc(Nc3cccnc3)nc21 (centres undefined)	HEK293 tox 100µM, 3T3 cytotox inconclusive
O=C(C1CCN(S(=O)(=O)c2cccc(C(F)(F)F)c2)CC1)N1CCC(c2ccccc2)CC1	HEK293 tox 22.4µM, 3T3 cytotox inconclusive (no result: NPR1 antag, FLuc inh)
COc1ccc(-c2nc(C)nc3c2CCN(Cc2cccc4ccccc24)CC3)cc1	HEK293 tox 39.8µM, 3T3 cytotox inconclusive
COCC(=O)N[C@@H]1CN(Cc2ccc(O)cc2)CC[C@@H]1CO	none
O=C(Nc1cccc(-c2nnc3n2CCCC3)c1)c1ccccc1	none
COc1ccc(Cn2c(-c3ccc(Cl)cc3)nc(C)c(CCO)c2=O)cc1F	HEK293 tox 44.7µM, 3T3 cytotox inconclusive
CC(C)CNc1ccc2c(n1)C(C)(C(=O)NC1CCN(C)CC1)CN(Cc1ccccc1)C2 (centres undefined)	HEK293 tox inconclusive, 3T3 cytotox 32µM
Cc1ccc(-c2ccnc(N(C)CC3CC(=O)N(C(C)(C)C)C3)n2)c(C)n1 (centres undefined)	HEK293 tox 79.4µM, 3T3 cytotox inconclusive
Cn1cc(CN2C[C@@H](F)[C@@H](OCc3nc4ccc(C#N)cc4[nH]3)C2)c2ccccc21	HEK293 tox 89µM, 3T3 cytotox 89µM, NPR1 antag inconclusive
O=c1[nH]c(C2CCCN(Cc3ccc(F)cc3)C2)nn1-c1ccccc1 (centres undefined)	GPT2 inh inconclusive
Cn1cnc(CN2CCNc3cc(Nc4ccccc4)ncc3C2)c1	HEK293 tox inconclusive, 3T3 cytotox inconclusive
Cc1nc(CN2C(=O)OC3(CCN(C(=O)c4cccnc4)CC3)C2(C)c2ccccc2)cs1 (centres undefined)	3T3 cytotox 44.7µM
Cc1ccc(CN2CCOC[C@H](Oc3ccc(C(F)(F)F)cc3)C2)cc1	HEK293 tox 100µM, 3T3 cytotox 79.4µM
COc1ccc(-c2ccnc3nc(CCc4ccccc4)nn23)cc1OC	HEK293 tox inconclusive, 3T3 cytotox inconclusive
CCNC(=O)N1CCOc2ccc(CCC(=O)Nc3ccc(F)cc3F)cc2C1	HEK293 tox 40µM, NPR1 antag inconclusive
Cc1ccc(-c2cc(C(=O)N3CCN(Cc4ccccc4)CC3)c3cnn(C)c3n2)cc1	HEK293 tox inconclusive, 3T3 cytotox inconclusive (no result: NPR1 antag, FLuc inh)
COc1ccc(C(=O)N2CCCC3(CC(c4cccc(C(F)(F)F)c4)=NO3)C2)cc1 (centres undefined)	HEK293 tox inconclusive, 3T3 cytotox inconclusive
COc1ccc(NC(=O)CCc2ccc3c(c2)CN(C(=O)NC(C)C)CCO3)cn1	HEK293 tox 79µM
FC(F)(F)c1ccc(CN2CCCC3(CC(c4cccnc4)=NO3)C2)cc1 (centres undefined)	HEK293 tox inconclusive (no result: NPR1 antag, FLuc inh)
Cc1nnc(C2CCCCCN2S(=O)(=O)c2ccccc2C)o1 (centres undefined)	none
Cc1nc(CN2C(=O)OC3(CCN(C(=O)c4ccnn4C)CC3)C2(C)c2ccccc2)cs1 (centres undefined)	3T3 cytotox 31.6µM
O=C(c1ccc(CO)o1)N1CCc2c(nc(-c3ccncc3)[nH]c2=O)C1	none
CC(C)c1noc(-c2cn(C3CCN(C(=O)Cc4ccc(Cl)cc4)C3)nn2)n1 (centres undefined)	HEK293 tox inconclusive
C#CCNC(=O)[C@H]1O[C@H](CCN(CCOC)CCOC)CC[C@@H]1O	none

Screens from PubChem BioAssay.
